How the values were obtained:
Test in all cases: PBM binding z-score (relative to random genomic background probes); higher = stronger binding; sequences stand for … in GC…GCGATTGACAGCGTAGAATGAAGG
[1] = test system: PPARg:RXRa DBDmut IVT, anti-RXR (DBD mutation: RXRa K156A/R161A, NR concentration 270 nM, RXRa partner concentration 90 nM)
In short: (§1)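 Antibodies against each partner of ligand-free nuclear receptor dimers (one per run) detected binding on custom Agilent 4×180K protein-binding microarrays after 1 h incubation. The double-stranded probes had 34-nt variable regions carrying direct-repeat seeds, single-nucleotide variants, half-site ablations and random human genomic background sequences. Binding z-scores, from regression-normalized fluorescence, use the random background probes as reference.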

[2] = test system: PPARg:RXRa IVT, anti-PPARg (NR concentration 270 nM, RXRa partner concentration 90 nM)
In short: as §1

[3] = test system: PPARg DBDmut:RXRa IVT, anti-PPARg (DBD mutation: PPARg1 K132A/R137A, NR concentration 270 nM, RXRa partner concentration 90 nM)
In short: as §1

[4] = test system: PPARg DBDmut IVT, anti-PPARg (DBD mutation: PPARg1 K132A/R137A, NR concentration 270 nM)
In short: as §1

[5] = test system: PPARg homodimer (NR concentration 180 nM)
In short: as §1

[6] = test system: PXR:RXRa (NR concentration 270 nM, RXRa partner concentration 90 nM)
In short: as §1

[7] = test system: PXR homodimer (NR concentration 270 nM)
In short: as §1

[8] = test system: RARa:RXR (NR concentration 270 nM, RXRa partner concentration 90 nM)
In short: as §1

[9] = test system: RARa homodimer (NR concentration 270 nM)
In short: as §1

[10] = test system: RARb:RXRa (NR concentration 270 nM, RXRa partner concentration 90 nM)
In short: as §1

[11] = test system: RARb homodimer (NR concentration 270 nM)
In short: as §1

[12] = test system: RARg:RXRa (NR concentration 270 nM, RXRa partner concentration 90 nM)
In short: as §1

[13] = test system: RARg homodimer (NR concentration 270 nM)
In short: as §1

[14] = test system: RXRa DBDmut IVT, anti-RXR (DBD mutation: RXRa K156A/R161A, NR concentration 90 nM)
In short: as §1

[15] = test system: RXRa homodimer (NR concentration 180 nM)
In short: as §1

[16] = test system: THRa:RXRa (NR concentration 90 nM, RXRa partner concentration 90 nM)
In short: as §1

[17] = test system: THRa homodimer (NR concentration 90 nM)
In short: as §1

[18] = test system: VDR homodimer (NR concentration 270 nM)
In short: as §1

## CCTAGTTGGTCAAGGACACACACGCTATAGGTAC
[1]
  PBM binding z-score: 1.07
[2]
  PBM binding z-score: 1.39
[3]
  PBM binding z-score: 0.248
[4]
  PBM binding z-score: -0.0353
[5]
  PBM binding z-score: 0.735
[6]
  PBM binding z-score: 0.0768
[7]
  PBM binding z-score: 0.977
[8]
  PBM binding z-score: 1.06
[9]
  PBM binding z-score: 1.89
[10]
  PBM binding z-score: 1.51
[11]
  PBM binding z-score: 1.47
[12]
  PBM binding z-score: 1.19
[13]
  PBM binding z-score: 1.81
[14]
  PBM binding z-score: 0.547
[15]
  PBM binding z-score: 0.578
[16]
  PBM binding z-score: 2.95
[17]
  PBM binding z-score: 2.82
[18]
  PBM binding z-score: 1.33

## ACAGACAGGTGATGAAGGTGACTCAGGCTATCAT
[1]
  PBM binding z-score: 0.111
[2]
  PBM binding z-score: 0.845
[3]
  PBM binding z-score: 0.651
[4]
  PBM binding z-score: 0.382
[5]
  PBM binding z-score: 0.791
[6]
  PBM binding z-score: 0.114
[7]
  PBM binding z-score: 0.191
[8]
  PBM binding z-score: 0.48
[9]
  PBM binding z-score: 0.471
[10]
  PBM binding z-score: 0.728
[11]
  PBM binding z-score: 1.34
[12]
  PBM binding z-score: 0.646
[13]
  PBM binding z-score: 0.55
[14]
  PBM binding z-score: -0.283
[15]
  PBM binding z-score: 0.581
[16]
  PBM binding z-score: 1.01
[17]
  PBM binding z-score: -0.00476
[18]
  PBM binding z-score: -0.102

## GCACACAGGTGAAACGCAGGTAACTCAGGGTGGC
[1]
  PBM binding z-score: 1.25
[2]
  PBM binding z-score: 1.35
[3]
  PBM binding z-score: -0.286
[4]
  PBM binding z-score: -0.23
[5]
  PBM binding z-score: -0.0515
[6]
  PBM binding z-score: -0.134
[7]
  PBM binding z-score: -0.747
[8]
  PBM binding z-score: 0.575
[9]
  PBM binding z-score: -0.648
[10]
  PBM binding z-score: 0.803
[11]
  PBM binding z-score: 0.327
[12]
  PBM binding z-score: 1.15
[13]
  PBM binding z-score: 0.263
[14]
  PBM binding z-score: -0.192
[15]
  PBM binding z-score: 0.954
[16]
  PBM binding z-score: 1.47
[17]
  PBM binding z-score: -0.486
[18]
  PBM binding z-score: -0.299

## ACTAGTTGGTCAGCTGAGGTGACACACAATTCGG
[1]
  PBM binding z-score: 1.56
[2]
  PBM binding z-score: 2
[3]
  PBM binding z-score: 0.518
[4]
  PBM binding z-score: 0.422
[5]
  PBM binding z-score: 0.486
[6]
  PBM binding z-score: 0.897
[7]
  PBM binding z-score: 0.101
[8]
  PBM binding z-score: 1.27
[9]
  PBM binding z-score: -0.129
[10]
  PBM binding z-score: 1.45
[11]
  PBM binding z-score: 1.74
[12]
  PBM binding z-score: 1.34
[13]
  PBM binding z-score: 1.29
[14]
  PBM binding z-score: -0.108
[15]
  PBM binding z-score: 0.902
[16]
  PBM binding z-score: 4.41
[17]
  PBM binding z-score: 2.03
[18]
  PBM binding z-score: 0.149

## CCTAGCCGGCCAGGGTCACTCAAGCATTTCGCTT
[1]
  PBM binding z-score: -0.601
[2]
  PBM binding z-score: 0.147
[3]
  PBM binding z-score: -1.32
[4]
  PBM binding z-score: -1.69
[5]
  PBM binding z-score: 0.756
[6]
  PBM binding z-score: 2.84
[7]
  PBM binding z-score: -0.583
[8]
  PBM binding z-score: 3.45
[9]
  PBM binding z-score: -0.658
[10]
  PBM binding z-score: 2.56
[11]
  PBM binding z-score: 2.68
[12]
  PBM binding z-score: 3.09
[13]
  PBM binding z-score: 2.37
[14]
  PBM binding z-score: 0.0811
[15]
  PBM binding z-score: 3.47
[16]
  PBM binding z-score: 2.91
[17]
  PBM binding z-score: 1.08
[18]
  PBM binding z-score: 1.38

## ACAGACAGGTGAGTGAAAGTAACTCAGCTGGACG
[1]
  PBM binding z-score: 0.546
[2]
  PBM binding z-score: 0.438
[3]
  PBM binding z-score: -0.222
[4]
  PBM binding z-score: 0.175
[5]
  PBM binding z-score: -1.05
[6]
  PBM binding z-score: -0.413
[7]
  PBM binding z-score: -0.648
[8]
  PBM binding z-score: 0.2
[9]
  PBM binding z-score: -0.554
[10]
  PBM binding z-score: 0.304
[11]
  PBM binding z-score: -0.349
[12]
  PBM binding z-score: 0.188
[13]
  PBM binding z-score: 0.291
[14]
  PBM binding z-score: -0.517
[15]
  PBM binding z-score: 0.309
[16]
  PBM binding z-score: -0.377
[17]
  PBM binding z-score: -0.737
[18]
  PBM binding z-score: -0.536

## AATACAGGGTCATCGTAGGCCATAGTACGCACAG
[1]
  PBM binding z-score: 3
[2]
  PBM binding z-score: 4.39
[3]
  PBM binding z-score: 3
[4]
  PBM binding z-score: 2.05
[5]
  PBM binding z-score: 3.8
[6]
  PBM binding z-score: 5.45
[7]
  PBM binding z-score: 0.773
[8]
  PBM binding z-score: 5.17
[9]
  PBM binding z-score: 0.832
[10]
  PBM binding z-score: 4.27
[11]
  PBM binding z-score: 3.72
[12]
  PBM binding z-score: 5.77
[13]
  PBM binding z-score: 4.97
[14]
  PBM binding z-score: 3.55
[15]
  PBM binding z-score: 6.52
[16]
  PBM binding z-score: 4.94
[17]
  PBM binding z-score: 1.54
[18]
  PBM binding z-score: 3.64

## GCTTGTAGATCAAGTTTAAGAAAGACTAAGCTAA
[1]
  PBM binding z-score: 0.956
[2]
  PBM binding z-score: 0.313
[3]
  PBM binding z-score: 0.0425
[4]
  PBM binding z-score: 0.223
[5]
  PBM binding z-score: -0.136
[6]
  PBM binding z-score: 0.206
[7]
  PBM binding z-score: 0.211
[8]
  PBM binding z-score: 0.203
[9]
  PBM binding z-score: -0.548
[10]
  PBM binding z-score: -0.0982
[11]
  PBM binding z-score: -0.242
[12]
  PBM binding z-score: -0.195
[13]
  PBM binding z-score: -0.0872
[14]
  PBM binding z-score: 0.649
[15]
  PBM binding z-score: -0.236
[16]
  PBM binding z-score: -0.0932
[17]
  PBM binding z-score: -0.618
[18]
  PBM binding z-score: 0.27

From the supplement of paper PMC6555819
